Measurements reported in the supplement of paper PMC12494721.
Counter-ions that a name gives are not always drawn.

Legend:
Conditions in all cases: incubation time: 27 h, anaerobic, 37 °C;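 for the amine columns active = adjusted P below 0.05 in both replicates with a change the same way and a mean fold change under 0.8 or over 1.25; inactive = the rest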
[1] = tested on: Clostridium sporogenes DSM 1664; assay: growth (OD595) fold change vs plate DMSO controls (fold change (ratio)); higher = more growth
Method in brief: (§1)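 After 27 h at 37 °C under anaerobic conditions, 96-well cultures in mGAM were shaken and read at 595 nm. The readings were blank-subtracted, corrected for compound background using 20 µM compound solutions in water, and converted to OD with a calibration factor of 5. Growth is defined as the fold change over the median of DMSO controls on each plate. Fold changes above 1.5 were set to NA, and each value is the mean of 2 biological replicates.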

Escherichia coli IAI1 [2] = assay: as above
Method in brief: as §1

[3] = tested on: Klebsiella aerogenes DSM 30053; assay: as above
Method in brief: as §1

[4] = tested on: Klebsiella aerogenes DSM 30053; assay: fold change of Histamine concentration vs plate DMSO controls (fold change (ratio)); higher = more amine produced, active = hit call of the paper (significant change in both replicates, either direction)
Method in brief: (§2)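 Amines were quantified by LC–triple-quadrupole MS in dynamic MRM mode against external calibration curves, with drift correction within each batch. The samples were whole anaerobic mGAM cultures of four gut bacterial strains, grown for 27 h at 37 °C in 80 µL wells and extracted with cold acetonitrile/methanol with 0.1% formic acid, then centrifuged. Values are reported as fold change over DMSO controls on the same plate. The mean of 2 biological replicates is given.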

[5] = tested on: Clostridium sporogenes DSM 1664; assay: fold change of Tryptamine concentration vs plate DMSO controls (fold change (ratio)); higher = more amine produced, active = hit call of the paper (significant change in both replicates, either direction)
Method in brief: as §2

[6] = tested on: Ruminococcus gnavus DSM 108212; assay: as above
Method in brief: as §2

Escherichia coli IAI1 [7] = assay: fold change of Putrescine concentration vs plate DMSO controls (fold change (ratio)); higher = more amine produced, active = hit call of the paper (significant change in both replicates, either direction)
Method in brief: as §2

[8] = tested on: Klebsiella aerogenes DSM 30053; assay: as above
Method in brief: as §2

Escherichia coli IAI1 [9] = assay: fold change of Cadaverine concentration vs plate DMSO controls (fold change (ratio)); higher = more amine produced, active = hit call of the paper (significant change in both replicates, either direction)
Method in brief: as §2

[10] = tested on: Klebsiella aerogenes DSM 30053; assay: as above
Method in brief: as §2

[11] = tested on: Ruminococcus gnavus DSM 108212; assay: fold change of 2-Phenylethylamine concentration vs plate DMSO controls (fold change (ratio)); higher = more amine produced, active = hit call of the paper (significant change in both replicates, either direction)
Method in brief: as §2

[12] = tested on: Ruminococcus gnavus DSM 108212; assay: growth (OD595) fold change vs plate DMSO controls (fold change (ratio)); higher = more growth
Method in brief: as §1

| SMILES | growth [1] | growth (Escherichia coli IAI1 [2]) | growth [3] | fold change of Histamine concentration [4] | fold change of Tryptamine concentration [5] | fold change of Tryptamine concentration [6] | fold change of Putrescine concentration (Escherichia coli IAI1 [7]) | fold change of Putrescine concentration [8] | fold change of Cadaverine concentration (Escherichia coli IAI1 [9]) | fold change of Cadaverine concentration [10] | fold change of 2-Phenylethylamine concentration [11] | growth [12] |
| --- | --- | --- | --- | --- | --- | --- | --- | --- | --- | --- | --- | --- |
| O=C(O)[C@H]1/C(=C/CO)O[C@@H]2CC(=O)N21 [Clavulanate potassium salt] (20 µM) | 0.883 | 1.01 | 0.977 | 1.02 (inactive) | 1.01 (inactive) | 0.997 (inactive) | 0.96 (inactive) | 1 (inactive) | 1.05 (inactive) | 0.998 (inactive) | 1.02 (inactive) |  |
| Nc1nc2[nH]cc(CCc3ccc(C(=O)N[C@@H](CCC(=O)O)C(=O)O)cc3)c2c(=O)[nH]1 [Pemetrexed disodium] (20 µM) | 1.11 | 1.25 | 0.529 | 0.471 (inactive) | 1.04 (inactive) | 0.788 (inactive) | 1.07 (inactive) | 0.577 (inactive) | 0.876 (inactive) | 0.663 (inactive) | 0.811 (inactive) |  |
| CCOc1ccc(NC(C)=O)cc1 [Phenacetin] (20 µM) | 1.11 | 1.02 | 1.01 | 1.03 (inactive) | 0.966 (inactive) | 0.999 (inactive) | 1.07 (inactive) | 1.02 (inactive) | 0.997 (inactive) | 1.01 (inactive) | 0.992 (inactive) | 1.3 |
| COc1ccc(C(Cl)=C(c2ccc(OC)cc2)c2ccc(OC)cc2)cc1 [Chlorotrianisene] (20 µM) | 1.07 | 0.924 | 0.946 | 0.94 (inactive) | 0.978 (inactive) | 1.06 (inactive) | 1.01 (inactive) | 0.998 (inactive) | 1 (inactive) | 1 (inactive) | 1.07 (inactive) |  |
| CS(=O)(=O)Nc1ccc([N+](=O)[O-])cc1Oc1ccccc1 [Nimesulide] (20 µM) | 1.01 | 0.991 | 1.03 | 1.07 (inactive) | 0.973 (inactive) | 0.972 (inactive) | 1.01 (inactive) | 1.01 (inactive) | 1 (inactive) | 0.991 (inactive) | 0.905 (inactive) |  |
| C[C@H](CCC(=O)O)[C@H]1CC[C@H]2[C@@H]3[C@H](O)C[C@@H]4C[C@H](O)CC[C@]4(C)[C@H]3CC[C@]12C [Chenodiol] (20 µM) | 1.06 | 0.995 | 1.02 | 1 (inactive) | 1.03 (inactive) | 1.03 (inactive) | 1 (inactive) | 0.999 (inactive) | 1.04 (inactive) | 1.02 (inactive) | 0.994 (inactive) | 1.01 |
| C[C@H]1C[C@H]2[C@@H]3CCC4=CC(=O)C=C[C@]4(C)[C@@]3(F)[C@@H](O)C[C@]2(C)[C@@]1(O)C(=O)CO [Betamethasone] (20 µM) | 1.02 | 1.02 | 1.13 | 0.976 (inactive) | 0.979 (inactive) | 1.01 (inactive) | 1.07 (inactive) | 1.01 (inactive) | 1.04 (inactive) | 1.02 (inactive) | 0.968 (inactive) | 1.11 |
| Cc1c(C)c2c(c(C)c1O)CCC(C)(COc1ccc(CC3SC(=O)NC3=O)cc1)O2 (centres undefined) [Troglitazone] (20 µM) | 1.31 | 0.981 | 1.1 | 0.914 (inactive) | 0.721 (active) | 0.696 (active) | 1.01 (inactive) | 0.995 (inactive) | 1.01 (inactive) | 1.01 (inactive) | 0.777 (active) |  |
| CC(=O)Oc1ccccc1C(=O)Oc1ccccc1C(=O)O [Acetylsalicylsalicylic acid] (20 µM) | 1.05 | 1 | 0.995 | 1.02 (inactive) | 1.01 (inactive) | 1.06 (inactive) | 1.01 (inactive) | 0.998 (inactive) | 0.983 (inactive) | 1.01 (inactive) | 1.11 (inactive) | 0.881 |
| Clc1ccc(Nc2nnc(Cc3ccncc3)c3ccccc23)cc1 [Vatalanib] (20 µM) | 1.06 | 1.19 | 1.08 | 0.91 (inactive) | 1.12 (inactive) | 1.02 (inactive) | 1.17 (inactive) | 0.942 (inactive) | 0.945 (inactive) | 1.02 (inactive) | 1.01 (inactive) |  |
| Cc1cc(C(C)(C)CC(C)(C)C)ccc1OCCOCC[N+](C)(C)Cc1ccccc1 [Methyl benzethonium chloride] (20 µM) | 0.896 | 1.13 | 1.04 | 1.11 (inactive) | 0.948 (inactive) | 0.726 (active) | 1.05 (inactive) | 1.01 (inactive) | 1.04 (inactive) | 0.985 (inactive) | 0.803 (inactive) |  |
| C/C=C(/C(=C/C)c1ccc(O)cc1)c1ccc(O)cc1 [Dienestrol] (20 µM) | 1.09 | 1.01 | 1.04 | 1.02 (inactive) | 0.782 (inactive) | 0.285 (active) | 1.06 (inactive) | 0.995 (inactive) | 1.02 (inactive) | 1.03 (inactive) | 0.344 (inactive) |  |
| CC(=O)c1ccc(S(=O)(=O)NC(=O)NC2CCCCC2)cc1 [Acetohexamide] (20 µM) | 0.85 | 1.02 | 0.972 | 1.05 (inactive) | 1.03 (inactive) | 0.951 (inactive) | 0.999 (inactive) | 1 (inactive) | 1.05 (inactive) | 0.984 (inactive) | 0.942 (inactive) | 1.33 |
| NC(=O)c1cc[n+](CC2=C(C(=O)[O-])N3C(=O)[C@@H](NC(=O)[C@@H](c4ccccc4)S(=O)(=O)O)[C@H]3SC2)cc1 [Cefsulodin sodium salt] (20 µM) | 0.613 | 0.995 | 1.02 | 1 (inactive) | 0.876 (inactive) | 0.796 (active) | 0.97 (inactive) | 1.01 (inactive) | 1.07 (inactive) | 1 (inactive) | 0.886 (inactive) |  |
| OC[C@@H](O)[C@@H](O[C@H]1O[C@H](CO)[C@@H](O)[C@H](O)[C@H]1O)[C@H](O)[C@@H](O)CO [Maltitol] (50 µM) | 1 | 0.988 | 1.02 | 1 (inactive) | 1.01 (inactive) | 0.988 (inactive) | 1.05 (inactive) | 1.02 (inactive) | 1.04 (inactive) | 1.01 (inactive) | 0.941 (inactive) | 0.976 |
| CCN(CC)CCCC(C)Nc1c2ccc(Cl)cc2nc2ccc(OC)cc12 (centres undefined) [Quinacrine dihydrochloride hydrate] (20 µM) | 1.09 | 1.03 | 0.892 | 1.03 (inactive) | 1.1 (inactive) | 1.07 (inactive) | 1.03 (inactive) | 0.928 (inactive) | 0.982 (inactive) | 0.996 (inactive) | 1.08 (inactive) | 1.36 |
| Cc1ccnc2c1NC(=O)c1cccnc1N2C1CC1 [Nevirapine] (20 µM) | 0.962 | 0.959 | 1.01 | 0.914 (inactive) | 1 (inactive) | 1.12 (inactive) | 0.955 (inactive) | 1.02 (inactive) | 1.02 (inactive) | 1.01 (inactive) | 1.12 (inactive) | 0.868 |
| CO/N=C(\C(=O)N[C@@H]1C(=O)N2C(C(=O)OC(C)OC(C)=O)=C(COC(N)=O)CS[C@H]12)c1ccco1 (some centres undefined) [Cefuroxime axetil] (20 µM) | 0.673 | 1.18 | 1.1 | 0.905 (inactive) | 1.03 (inactive) | 0.936 (inactive) | 0.933 (inactive) | 1.05 (inactive) | 1.27 (active) | 1.02 (inactive) | 0.94 (inactive) |  |
| CC[N+](C)(CC)CCC[n+]1c(-c2ccccc2)c2cc(N)ccc2c2ccc(N)cc21 [Propidium iodide] (20 µM) | 1.18 | 1.07 | 1.08 | 1.07 (inactive) | 1.07 (inactive) | 1.05 (inactive) | 0.99 (inactive) | 1 (inactive) | 1 (inactive) | 0.999 (inactive) | 1.08 (inactive) |  |
| Cc1[nH]c(=O)c(C#N)cc1-c1ccncc1 [Milrinone] (20 µM) | 1.08 | 1.05 | 0.987 | 1.09 (inactive) | 0.997 (inactive) | 1.03 (inactive) | 1.02 (inactive) | 1.07 (inactive) | 0.924 (inactive) | 1.03 (inactive) | 0.996 (inactive) | 0.92 |
| CCCCCCCCNC(C)C(O)c1ccc(SC(C)C)cc1 (centres undefined) [Suloctidil] (20 µM) | 1.12 | 1.08 | 1.06 | 0.987 (inactive) | 0.983 (inactive) | 0.729 (active) | 1.03 (inactive) | 0.977 (inactive) | 0.983 (inactive) | 0.996 (inactive) | 0.785 (active) |  |
| N[C@@H](C(=O)N[C@@H]1C(=O)N2C(C(=O)O)=C(Cl)CC[C@H]12)c1ccccc1 [Loracarbef] (20 µM) | 0 | 1.15 | 1.13 | 0.886 (inactive) | 0.0238 (active) | 0.345 (active) | 1.05 (inactive) | 1.04 (inactive) | 1.52 (active) | 1.05 (inactive) | 0.319 (active) |  |
| CC(C)/N=c1\cc2n(-c3ccc(Cl)cc3)c3ccccc3nc-2cc1Nc1ccc(Cl)cc1 [Clofazimine] (20 µM) | 0.239 | 1.03 | 1.04 | 0.999 (inactive) | 0.0321 (active) | 0.637 (active) | 1.04 (inactive) | 1.04 (inactive) | 1 (inactive) | 1.03 (inactive) | 0.727 (active) |  |
| CC/C=C(\C(=O)N[C@@H]1C(=O)N2C(C(=O)OCOC(=O)C(C)(C)C)=C(COC(N)=O)CS[C@H]12)c1csc(N)n1 [Cefcapene pivoxil hydrochloride monohydrate] (20 µM) | 0.716 | 0.786 | 1.07 | 0.95 (inactive) | 1.1 (inactive) | 1.02 (inactive) | 0.961 (inactive) | 0.964 (inactive) | 1.06 (inactive) | 1.03 (inactive) | 1.01 (inactive) |  |
| COc1cccc(OC)c1C(=O)N[C@@H]1C(=O)N2[C@@H]1SC(C)(C)[C@@H]2C(=O)O [Methicillin sodium] (20 µM) | 0.569 | 1.14 | 0.978 | 1.05 (inactive) | 0.196 (active) | 0.608 (active) | 1.24 (inactive) | 1 (inactive) | 0.875 (inactive) | 0.969 (inactive) | 0.721 (inactive) |  |
